Results published in the supplement of paper PMC8728848.
This excerpt belongs to a sample that is enriched for the strongest signals.

Legend:
Assay in all cases: glycan array binding signal (z-score within array); higher = stronger binding
Settings in all cases: glycan notation: IUPAC condensed, linker removed
[1] = target: Fuc(a1-2)Gal(b1-3)[Fuc(a1-4)]GlcNAc
Outline: (§1)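 Glycan array binding is given as a within-array Z-score, which can be read as non-binding when negative. The arrays, 3228 of them, came from the Consortium for Functional Glycomics database and were retained only where the protein sequence was available. Z-scores were averaged across arrays of the same protein sequence at different concentrations or buffers and across linkers.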

[2] = target: Fuc(a1-2)Gal(b1-4)[Fuc(a1-3)]GlcNAc
Outline: as §1

[3] = target: Fuc(a1-2)Gal(b1-4)[Fuc(a1-3)]GlcNAc(b1-3)Gal(b1-4)[Fuc(a1-3)]GlcNAc(b1-3)Gal(b1-4)[Fuc(a1-3)]GlcNAc
Outline: as §1

[4] = target: Fuc(a1-2)Gal(b1-4)[Fuc(a1-3)]GlcNAc(b1-3)[Neu5Ac(a2-6)Gal(b1-4)GlcNAc(b1-6)]Gal(b1-4)Glc
Outline: as §1

[5] = target: Fuc(a1-2)[Gal(a1-3)]Gal(b1-3)GalNAc
Outline: as §1

[6] = target: Fuc(a1-3)[Gal(b1-4)]GlcNAc(b1-2)Man(a1-3)[Fuc(a1-3)[Gal(b1-4)]GlcNAc(b1-2)Man(a1-6)]Man(b1-4)GlcNAc(b1-4)GlcNAc
Outline: as §1

[7] = target: Gal(a1-3)Gal(b1-3)GlcNAc(b1-2)Man
Outline: as §1

[8] = target: Gal(a1-3)Gal(b1-3)[Fuc(a1-4)]GlcNAc(b1-2)Man(a1-3)[Gal(a1-3)Gal(b1-3)[Fuc(a1-4)]GlcNAc(b1-2)Man(a1-6)]Man(b1-4)GlcNAc(b1-4)GlcNAc
Outline: as §1

Gal(b1-3)Gal(b1-4)GlcNAc = target: Gal(b1-3)Gal(b1-4)GlcNAc
Outline: as §1

[9] = target: Gal(b1-3)GalNAc(b1-4)Gal(b1-4)Glc
Outline: as §1

Gal(b1-3)GlcNAc(b1-2)Man = target: Gal(b1-3)GlcNAc(b1-2)Man
Outline: as §1

[10] = target: Gal(b1-3)[Neu5Ac(a2-6)]GlcNAc
Outline: as §1

[11] = target: Gal(b1-3)[Neu5Ac(a2-6)]GlcNAc(a1-4)Gal(b1-4)Glc
Outline: as §1

[12] = target: Gal(b1-4)GlcNAc(b1-2)[Gal(b1-4)GlcNAc(b1-6)]Man(a1-6)[GlcNAc(b1-4)][Gal(b1-4)GlcNAc(b1-2)Man(a1-3)]Man(b1-4)GlcNAc(b1-4)GlcNAc
Outline: as §1

[13] = target: Gal(b1-4)GlcNAc(b1-3)Gal(b1-4)GlcNAc(b1-2)[Gal(b1-4)GlcNAc(b1-3)Gal(b1-4)GlcNAc(b1-6)]Man(a1-6)[Gal(b1-4)GlcNAc(b1-3)Gal(b1-4)GlcNAc(b1-2)Man(a1-3)]Man(b1-4)GlcNAc(b1-4)GlcNAc
Outline: as §1

[14] = target: Gal(b1-4)GlcNAc(b1-3)[Gal(b1-4)GlcNAc(b1-6)]GalNAc
Outline: as §1

[15] = target: Gal(b1-4)GlcNAc(b1-6)[Gal(b1-3)]GlcNAc
Outline: as §1

Gal3S(b1-4)Glc = target: Gal3S(b1-4)Glc
Outline: as §1

Gal3S(b1-4)GlcNAc = target: Gal3S(b1-4)GlcNAc
Outline: as §1

Gal6S(b1-3)GlcNAc = target: Gal6S(b1-3)GlcNAc
Outline: as §1

Gal6S(b1-4)Glc6S = target: Gal6S(b1-4)Glc6S
Outline: as §1

Gal6S(b1-4)GlcNAc6S = target: Gal6S(b1-4)GlcNAc6S
Outline: as §1

[16] = target: GalNAc(b1-3)Gal(a1-4)Gal(b1-4)GlcNAc
Outline: as §1

[17] = target: GalNAc3S(b1-4)[Fuc(a1-3)]GlcNAc
Outline: as §1

Glc(b1-6)Glc = target: Glc(b1-6)Glc
Outline: as §1

[18] = target: GlcNAc(a1-4)Gal(b1-4)GlcNAc(b1-3)Gal(b1-4)GlcNAc(b1-3)Gal(b1-4)GlcNAc
Outline: as §1

[19] = target: GlcNAc(b1-2)Gal(b1-3)GalNAc
Outline: as §1

[20] = target: GlcNAc(b1-2)Man(a1-3)[GlcNAc(b1-4)][GlcNAc(b1-2)Man(a1-6)]Man(b1-4)GlcNAc(b1-4)[Fuc(a1-6)]GlcNAc
Outline: as §1

[21] = target: GlcNAc(b1-3)Gal(b1-3)GalNAc
Outline: as §1

[22] = target: GlcNAc(b1-3)Gal(b1-4)GlcNAc(b1-2)[GlcNAc(b1-3)Gal(b1-4)GlcNAc(b1-6)]Man(a1-6)[GlcNAc(b1-3)Gal(b1-4)GlcNAc(b1-2)Man(a1-3)]Man(b1-4)GlcNAc(b1-4)GlcNAc
Outline: as §1

[23] = target: GlcNAc(b1-3)Gal(b1-4)GlcNAc(b1-6)[GlcNAc(b1-3)Gal(b1-3)]GalNAc
Outline: as §1

[24] = target: GlcNAc(b1-3)[GlcNAc(b1-4)][GlcNAc(b1-6)]GlcNAc
Outline: as §1

Kdn(a2-3)Gal(b1-4)GlcNAc = target: Kdn(a2-3)Gal(b1-4)GlcNAc
Outline: as §1

[25] = target: Man(a1-2)Man(a1-2)Man(a1-3)[Man(a1-2)Man(a1-6)[Man(a1-3)]Man(a1-6)]Man(b1-4)GlcNAc(b1-4)GlcNAc
Outline: as §1

Man(a1-3)[Man(a1-6)]Man = target: Man(a1-3)[Man(a1-6)]Man
Outline: as §1

[26] = target: Neu5Ac(a2-3)Gal(b1-3)GlcNAc(b1-2)Man(a1-3)[Neu5Ac(a2-3)Gal(b1-3)GlcNAc(b1-2)Man(a1-6)]Man(b1-4)GlcNAc(b1-4)GlcNAc
Outline: as §1

[27] = target: Neu5Ac(a2-3)Gal(b1-3)GlcNAc(b1-2)[Neu5Ac(a2-3)Gal(b1-3)GlcNAc(b1-4)]Man(a1-6)[Neu5Ac(a2-3)Gal(b1-3)GlcNAc(b1-2)Man(a1-3)]Man(b1-4)GlcNAc(b1-4)GlcNAc
Outline: as §1

[28] = target: Neu5Ac(a2-3)Gal(b1-4)GlcNAc(b1-3)Gal(b1-4)GlcNAc(b1-3)Gal(b1-4)GlcNAc(b1-2)Man(a1-3)[Neu5Ac(a2-3)Gal(b1-4)GlcNAc(b1-3)Gal(b1-4)GlcNAc(b1-3)Gal(b1-4)GlcNAc(b1-2)Man(a1-6)]GalNAc
Outline: as §1

[29] = target: Neu5Ac(a2-3)Gal(b1-4)[Fuc(a1-3)]GlcNAc(b1-6)[Gal(b1-3)]GalNAc
Outline: as §1

[30] = target: Neu5Ac(a2-3)Gal(b1-4)[Fuc(a1-3)]GlcNAc6S
Outline: as §1

Neu5Ac(a2-8)Neu5Ac = target: Neu5Ac(a2-8)Neu5Ac
Outline: as §1

[31] = target: Neu5Gc(a2-3)Gal(b1-4)GlcNAc
Outline: as §1

[32] = target: Neu5Gc(a2-8)Neu5Gc(a2-3)Gal(b1-4)GlcNAc
Outline: as §1

[33] = target: Neu5Gc(a2-8)Neu5Gc(a2-6)Gal(b1-4)GlcNAc
Outline: as §1

B1: Epa15 (Candida glabrata) (protein)
chain: MGSSHHHHHHSSGLVPRGSHMASDPTTFPLGCSPEFTKTKKGLSMELYRYDYLPPGSYPCWDSAYLNPSYPRTGYKAKKLIATVDGVSGDINFKFNPKFGCKAIPDYLPSNFNYHEPITITNFTMILYGYFMPKTTAFHTFYVTADDLLFMNFGAGNAFDCCRREETADKFGNYAAYSVWGKKSLKNELTVYLHTGVYYPIRLFYNNRDYIAQLDIRFKTEHSNAIITNFTDYFYSVDDSSLGCPGLI
- glycan array binding signal (z-score) [1]: -0.446
- glycan array binding signal (z-score) [2]: -0.361
- glycan array binding signal (z-score) [3]: -0.446
- glycan array binding signal (z-score) [4]: -0.092
- glycan array binding signal (z-score) [5]: -0.127
- glycan array binding signal (z-score) [6]: -0.403
- glycan array binding signal (z-score) [7]: 1.8
- glycan array binding signal (z-score) [8]: 1.85
- glycan array binding signal (z-score) (Gal(b1-3)Gal(b1-4)GlcNAc): 0.625
- glycan array binding signal (z-score) [9]: 2.64
- glycan array binding signal (z-score) (Gal(b1-3)GlcNAc(b1-2)Man): 0.38
- glycan array binding signal (z-score) [10]: 2.5
- glycan array binding signal (z-score) [11]: -0.269
- glycan array binding signal (z-score) [12]: -0.041
- glycan array binding signal (z-score) [13]: 2.71
- glycan array binding signal (z-score) [14]: 5.02
- glycan array binding signal (z-score) [15]: 5.53
- glycan array binding signal (z-score) (Gal3S(b1-4)Glc): -0.053
- glycan array binding signal (z-score) (Gal3S(b1-4)GlcNAc): -0.488
- glycan array binding signal (z-score) (Gal6S(b1-3)GlcNAc): 2.78
- glycan array binding signal (z-score) (Gal6S(b1-4)Glc6S): 4.58
- glycan array binding signal (z-score) (Gal6S(b1-4)GlcNAc6S): 10.6
- glycan array binding signal (z-score) [16]: 0.652
- glycan array binding signal (z-score) [17]: -0.141
- glycan array binding signal (z-score) (Glc(b1-6)Glc): -0.464
- glycan array binding signal (z-score) [18]: -0.452
- glycan array binding signal (z-score) [19]: -0.411
- glycan array binding signal (z-score) [20]: -0.557
- glycan array binding signal (z-score) [21]: -0.444
- glycan array binding signal (z-score) [22]: 0.605
- glycan array binding signal (z-score) [23]: -0.188
- glycan array binding signal (z-score) [24]: -0.536
- glycan array binding signal (z-score) (Kdn(a2-3)Gal(b1-4)GlcNAc): -0.317
- glycan array binding signal (z-score) [25]: -0.285
- glycan array binding signal (z-score) (Man(a1-3)[Man(a1-6)]Man): -0.303
- glycan array binding signal (z-score) [26]: 0.415
- glycan array binding signal (z-score) [27]: -0.226
- glycan array binding signal (z-score) [28]: 2.56
- glycan array binding signal (z-score) [29]: 1.87
- glycan array binding signal (z-score) [30]: -0.461
- glycan array binding signal (z-score) (Neu5Ac(a2-8)Neu5Ac): -0.571
- glycan array binding signal (z-score) [31]: -0.437
- glycan array binding signal (z-score) [32]: -0.346
- glycan array binding signal (z-score) [33]: -0.395
